According to PubChem BioAssay (NCI):
Compounds without any hit were thinned out: in the full panel of roughly 83,000, 20% have a hit.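 The endpoint reported here, percent growth, reads 100 for growth as untreated, 0 for no net growth and -100 for all cells dead.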 Activity calls are given as the source filed them. How the source made its calls: active means growth percent below 10; inactive means the rest.

Tests used:
Experiment in all cases: NCI-60 one-dose screen, 48 h (100 = growth as untreated, 0 = no growth, -100 = all killed)
Conditions in all cases: 10 µM unless noted
T-47D breast = test system: T-47D breast
BT-549 breast = test system: BT-549 breast
MDA-MB-435 melanoma = test system: MDA-MB-435 melanoma
SW-620 colon = test system: SW-620 colon
MCF7 breast = test system: MCF7 breast
HCT-116 colon = test system: HCT-116 colon
HCC-2998 colon = test system: HCC-2998 colon
KM12 colon = test system: KM12 colon

Measured: growth

N#C/C(=C\c1ccc(-c2ccc(F)cc2)o1)C(=O)Nc1ncc(Cc2ccc(Cl)cc2Cl)s1
active: T-47D breast -5.01% | BT-549 breast -15.8% | MDA-MB-435 melanoma -20.4% | SW-620 colon -67.1% | MCF7 breast -5.46% | HCT-116 colon -61.4%
inactive: HCC-2998 colon 79.8% | KM12 colon 13.4%

C#C[C@]1(O)CC[C@H]2[C@@H]3CC=C4c5sc(Nc6ccncc6)nc5CC[C@]4(C)[C@H]3CC[C@@]21C
inactive: T-47D breast 39.9% | BT-549 breast 15.9%
active: MDA-MB-435 melanoma -75.2% | SW-620 colon -37.2% | MCF7 breast -42.1% | HCT-116 colon 3.69% | HCC-2998 colon 1.79% | KM12 colon -94.1%

CC1CCc2c(sc3nc(SCC(=O)N/N=C/c4ccc(Cl)cc4)n(-c4ccccc4)c(=O)c23)C1 (configuration not stated)
inactive: T-47D breast 103% | BT-549 breast 99.6% | MDA-MB-435 melanoma 101% | SW-620 colon 107% | MCF7 breast 90.5% | HCT-116 colon 89.7% | HCC-2998 colon 112% | KM12 colon 103%

COc1ccc(/C(C)=C(\c2ccc(Cl)cc2)c2ccc(OCCN)cc2)cc1
inactive: T-47D breast 95.2% | BT-549 breast 91.7% | MDA-MB-435 melanoma 76.9% | SW-620 colon 36.4% | MCF7 breast 72.4% | HCT-116 colon 42.3% | HCC-2998 colon 30.2% | KM12 colon 78.2%

CC[C@H](C)[C@H]1NC(=O)[C@@H]([C@H](O)C(C)C)NC(=O)[C@@H](C)N(C)C(=O)[C@H](C)N(C)C(=O)[C@H](CC(C)C)NC(=O)[C@H](CC(C)C)N(C)C(=O)[C@H](C)N(C)C1=O
active: T-47D breast -6.92% | BT-549 breast -4.47% | MDA-MB-435 melanoma 5.17% | SW-620 colon 5.6% | MCF7 breast 1.66% | HCT-116 colon 1.42% | HCC-2998 colon 2.12%
inactive: KM12 colon 16%

CC(C)Sc1nc(NC2CC2)c(C#N)c(-c2ccccc2)n1
inactive: T-47D breast 83.5% | BT-549 breast 105% | MDA-MB-435 melanoma 88.1% | SW-620 colon 82.6% | MCF7 breast 73.7% | HCT-116 colon 53.2% | HCC-2998 colon 89.9% | KM12 colon 97.5%

COc1ccc(CCN2C(=O)/C(=C/c3nc(CO)cs3)SC2=S)cc1
inactive: T-47D breast 76.4% | BT-549 breast 97.1% | MDA-MB-435 melanoma 96% | SW-620 colon 93.7% | MCF7 breast 16% | HCT-116 colon 59.9% | HCC-2998 colon 107% | KM12 colon 17.8%

NS(=O)(=O)c1ccc(Nc2nc(N/N=C/c3ccc(C(F)(F)F)cc3)nc(Nc3ccccc3)n2)cc1
inactive: T-47D breast 31.3% | BT-549 breast 48.9% | MDA-MB-435 melanoma 19.9% | SW-620 colon 54.8% | MCF7 breast 10.3% | HCC-2998 colon 53.1% | KM12 colon 21.7%
active: HCT-116 colon 9.73%

O=C(CN1C(=O)S/C(=C\c2ccccc2)C1=O)Nc1ccc(C(=O)/C=C/c2cc3ccccc3nc2Cl)cc1
active: HCT-116 colon -64.1%
inactive: T-47D breast 54.6% | BT-549 breast 60.9% | MDA-MB-435 melanoma 82.9% | SW-620 colon 98% | MCF7 breast 26.6% | HCC-2998 colon 97.8% | KM12 colon 87.7%

CCCCCc1ccc(S(=O)(=O)N(C(C)=O)c2cccc(-c3csc(N(CCN4CCN(C)CC4)C(C)=O)n3)c2)cc1
active: MDA-MB-435 melanoma -73% | SW-620 colon -26.5% | MCF7 breast -66.2% | HCT-116 colon -66.2% | HCC-2998 colon -81.2%
inactive: T-47D breast 50.4% | BT-549 breast 91.3% | KM12 colon 27.4%

COc1ccc([C@H]2[C@H](O)C(=O)N2c2cc(OC)c(OC)c(OC)c2)cc1Cl
inactive: T-47D breast 69.9% | SW-620 colon 17.8% | HCC-2998 colon 13.8% | KM12 colon 11.3%
active: BT-549 breast 1.85% | MDA-MB-435 melanoma -0.621% | MCF7 breast 9.61% | HCT-116 colon 2.62%

Oc1ccc(CSc2nnc(-c3ccc(Cl)cc3)o2)c2cccnc12
inactive: T-47D breast 18.5% | BT-549 breast 27.9% | MDA-MB-435 melanoma 22.3% | SW-620 colon 17.3% | MCF7 breast 12.4% | HCT-116 colon 20.8% | HCC-2998 colon 29.1% | KM12 colon 18.4%

CCN1C(=O)N(CC)C2SC(N/N=C/C=C/c3ccccc3OC)=NC21 (configuration not stated)
active: MDA-MB-435 melanoma -16.7% | HCT-116 colon 6.23% | HCC-2998 colon 8.41%
inactive: T-47D breast 67.3% | BT-549 breast 18.7% | SW-620 colon 20.4% | MCF7 breast 12.9% | KM12 colon 11.6%

CC[C@@](C)(NC(=O)C(C)(C)NC(=O)[C@@H](NC(=O)[C@@H]1CCCN1C(=O)C(C)(C)NC(=O)[C@H](CC(C)C)NC(=O)CNC(=O)C(C)(C)NC(=O)[C@@H](NC(=O)C(C)(C)NC(=O)[C@H](CCC(N)=O)NC(=O)[C@H](C)NC(=O)C(C)(C)NC(=O)[C@H](C)NC(=O)C(C)(C)NC(=O)[C@H](C)NC(=O)C(C)(C)NC(C)=O)C(C)C)C(C)C)C(=O)N[C@@H](CCC(N)=O)C(=O)N[C@@H](CCC(N)=O)C(=O)N[C@H](CO)CC1CCCCC1
inactive: T-47D breast 12.2% [5 µM] | MDA-MB-435 melanoma 12.4% [5 µM] | SW-620 colon 49.1% [5 µM] | HCT-116 colon 12.4% [5 µM] | HCC-2998 colon 28.9% [5 µM] | KM12 colon 34.8% [5 µM]
active: BT-549 breast -74.3% [5 µM] | MCF7 breast 8.62% [5 µM]

Fc1ccc(-c2cc3nc(C(Cl)Cl)nc(-c4cccs4)n3n2)cc1
inactive: T-47D breast 25.2% | BT-549 breast 92% | MDA-MB-435 melanoma 14.3%
active: SW-620 colon 2.69% | MCF7 breast 3.99% | HCT-116 colon -2.24% | HCC-2998 colon -61.5% | KM12 colon -30.5%

COc1ccc(NC(=O)[C@H](C)N)cc1C(=O)Nc1cccc(-c2cc(=O)c3c(OC)c(OC)c(OC)cc3o2)c1
inactive: T-47D breast 41% | BT-549 breast 78.4% | MDA-MB-435 melanoma 82.1% | SW-620 colon 94% | MCF7 breast 57.8% | HCT-116 colon 75% | HCC-2998 colon 65.2% | KM12 colon 68.1%

C=CCn1c(SCC(=O)Nc2cccc(C(=O)/C=C/c3ccc(Br)cc3)c2)nc2ccccc2c1=O
inactive: T-47D breast 76% | BT-549 breast 45.8% | MDA-MB-435 melanoma 86.9% | SW-620 colon 76.3% | MCF7 breast 26.6% | HCC-2998 colon 93.8% | KM12 colon 81.3%
active: HCT-116 colon 8.62%

COCCC[C@H]1O[C@@](O)([C@H](C)[C@@H]2CC(OC)C(O)/C=C(C)/C=C(C)/C=C(\C)C(OC3O[C@@H](C)[C@H](O)C(O)[C@@H]3O)C(C)/C=C(C)/C=C(OC)/C=C(\C)C(=O)O2)C(OC)C(O)[C@]1(C)O[C@H]1C[C@@H](O)[C@H](O[C@H]2C[C@](C)(O)[C@H](O)C(C)O2)C(C)O1 (some centres not stated)
inactive: T-47D breast 24.6% | BT-549 breast 28.7% | MDA-MB-435 melanoma 54.9% | SW-620 colon 76.4% | MCF7 breast 22.4% | HCT-116 colon 48.2% | HCC-2998 colon 56.4% | KM12 colon 66.5%

IP(CCCCCCCCCCSc1n(Cc2ccc3ccccc3c2)c(-c2ccccc2)c(-c2ccccc2)[n+]1Cc1ccc2ccccc2c1)(c1ccccc1)(c1ccccc1)c1ccccc1
active: T-47D breast -57.4% | BT-549 breast -71.4% | MDA-MB-435 melanoma -81.7% | SW-620 colon -77.8% | MCF7 breast -54.2% | HCT-116 colon -60.9% | HCC-2998 colon -86.8% | KM12 colon -83.3%

Cc1ccc(-c2nnc3sc(C4=Cc5ccccc5OC=C4)nn23)cc1
inactive: T-47D breast 91.6% | BT-549 breast 95.7% | MDA-MB-435 melanoma 93.7% | SW-620 colon 99.9% | MCF7 breast 88.9% | HCT-116 colon 104% | HCC-2998 colon 101% | KM12 colon 106%

CNC(=O)c1cc(Oc2ccc3nc(NC(=O)c4ccc(CN5CCCN(C)CC5)c(C(F)(F)F)c4)sc3c2)ccn1
inactive: BT-549 breast 83.2% | KM12 colon 30.3%
active: T-47D breast 7.14% | MDA-MB-435 melanoma -8.88% | SW-620 colon -70.9% | MCF7 breast -38.9% | HCT-116 colon 5.99% | HCC-2998 colon 4.85%

O=C1Nc2cc(OC(F)(F)F)ccc2Oc2ccc(-c3ccnc(N4CC[C@H](O)C4)c3)cc21
inactive: T-47D breast 62.3%
active: BT-549 breast -18.7% | MDA-MB-435 melanoma -57.3% | SW-620 colon -19.3% | MCF7 breast 0.967% | HCT-116 colon -40.5% | HCC-2998 colon 0.963% | KM12 colon -12.9%

O=C(O)c1ccc(-n2cc(CNc3ccc(F)cc3)c(-c3ccc(C(F)(F)F)cc3)n2)cc1
inactive: T-47D breast 78.2% | BT-549 breast 103% | MDA-MB-435 melanoma 80.9% | SW-620 colon 98.6% | MCF7 breast 67.8% | HCT-116 colon 83.3% | HCC-2998 colon 102% | KM12 colon 78.7%

Cn1c(SC(C(=O)Nc2ccc(F)cc2)c2ccccc2)nc2ccccc2c1=O (configuration not stated)
inactive: T-47D breast 96% | BT-549 breast 102% | MDA-MB-435 melanoma 101% | SW-620 colon 105% | MCF7 breast 90.9% | HCT-116 colon 95.3% | HCC-2998 colon 98.3% | KM12 colon 112%

Cn1cc(-c2nnc(N)nc2-c2cn(C)c3ccc(F)cc23)c2cc(F)ccc21
inactive: T-47D breast 69.1% | BT-549 breast 99.8% | MDA-MB-435 melanoma 101% | SW-620 colon 102% | MCF7 breast 87.2% | HCT-116 colon 92.7% | HCC-2998 colon 104% | KM12 colon 90.8%

Cc1nn(-c2ccccc2)cc1/C=N/Nc1nc(Nc2ccccc2)nc(Nc2ccc(S(N)(=O)=O)cc2)n1
active: MDA-MB-435 melanoma -31.8% | SW-620 colon -14.3% | MCF7 breast -69.9% | HCT-116 colon -40.9% | HCC-2998 colon -17.2% | KM12 colon 9.04%
inactive: T-47D breast 18.9% | BT-549 breast 21.5%

O=C1C[C@@H](c2ccccc2)Oc2c(Cc3ccccc3O)c(O)c(Cc3cc(Cc4cc(Cc5ccccc5O)ccc4O)ccc3O)c(O)c21
inactive: T-47D breast 94% | BT-549 breast 104% | MDA-MB-435 melanoma 93.8% | SW-620 colon 99.3% | MCF7 breast 92.2% | HCT-116 colon 96.7% | HCC-2998 colon 106% | KM12 colon 92.8%

CC1(C)CC[C@]2(C(=O)N3CCCN(CC#N)CC3)CC[C@]3(C)C(=CC[C@@H]4[C@@]5(C)CC[C@H](O)C(C)(C)[C@@H]5CC[C@]43C)[C@H]2C1
inactive: T-47D breast 52.1% | BT-549 breast 61.4% | MDA-MB-435 melanoma 59.8% | SW-620 colon 27.8% | HCC-2998 colon 71.2% | KM12 colon 54.1%
active: MCF7 breast 5.68% | HCT-116 colon -47.6%

COC[C@@]1(C)CC[C@]2(C)CC[C@]3(C)C(=CC[C@@H]4[C@@]5(C)CCCNC(C)(C)[C@@H]5CC[C@]43C)C2C1 (some centres not stated)
inactive: T-47D breast 70.5% | BT-549 breast 87.4% | MDA-MB-435 melanoma 44.2% | SW-620 colon 53.2% | MCF7 breast 23.9% | HCT-116 colon 40.1% | HCC-2998 colon 58.8% | KM12 colon 61.4%
